In all, about 320,000 compounds went through this assay and about 1,300 (0.41%) were called active. Inconclusive results (about 3%) are left out. The rule behind the calls is not given here. The list is a sample of the results. Entries with a potency or affinity are not part of this list.
experiment: growth inhibition of non-replicating M. tuberculosis (AID 488890); settings: Mycobacterium tuberculosis non-replicating, at 25 µM, stronger effect = higher value;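 note: plate controls were DMSO cells for no effect and high antibiotic wells for full effect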

Row | SMILES | inhibition
1 | CCN(CC)c1ccc(-c2nnc(SCC(=O)Nc3ccccc3C#N)n2-c2ccccc2)cc1 | 41%
2 | CC1(C)CC(=O)C2=C(C1)OC(N)=C(C#N)C2c1ccccc1 (centres undefined) | 24.7%
3 | CC1(C)CC(=O)C2=C(C1)OC(N)=C(C#N)C2Cc1ccccc1 (centres undefined) | 25%
4 | Cc1cc2oc(=O)cc(CN3CCc4ccccc43)c2cc1Cl | -0.24%
5 | COc1ccc(CCn2c(N)cc(=O)[nH]c2=S)cc1OC | 10.4%
6 | CCOc1ccc(CCNC(=O)CCn2nc(C)c3c(C)n(-c4ccccc4)nc3c2=O)cc1 | -11.8%
7 | O=C(OCc1cncs1)c1ccccc1Cl | 32.7%
8 | O=C(OCc1cnc(Cl)s1)c1ccccc1Cl | 56.8%
9 | CCOC(=O)CSc1nnc(CNC(=O)c2cccs2)n1-c1cccc(C)c1 | 33%
10 | C[C@@H]1CCCCCCCCC(=O)OCCN(C(=O)OC(C)(C)C)[C@H](C)CCCCCCCCC(=O)OCCN(C(=O)OC(C)(C)C)[C@H](C)CCCCCCCCC(=O)OCCN(C(=O)OC(C)(C)C)[C@H](C)CCCCCCCCC(=O)OCCN1C(=O)OC(C)(C)C | -3.81%
11 | Clc1ccc(CSc2nnc(-c3cccnc3)o2)cc1 | 47.9%
12 | O=[N+]([O-])c1cccc(-c2nnc(SCc3cccnc3)o2)c1 | 43.9%
13 | O=[N+]([O-])c1ccc(CSc2nnc(-c3cnccn3)o2)cc1 | 66.9%
14 | Brc1ccc(CSc2nnc(-c3cccnc3)o2)cc1 | -15.4%
15 | Cc1cc(C(=O)Nc2ccccc2C)on1 | -6.92%
16 | CCCC(=O)Nc1ccc(C(=O)/C=C/c2ccc(SC)cc2)cc1 | 42.6%
17 | COc1cc2c(cc1OC)C(c1cc3cccc(C)c3[nH]c1=O)N(C(=O)c1ccco1)CC2 (centres undefined) | 30.4%
18 | COc1ccc(NC(=S)NCc2ccc(F)cc2)c(OC)c1 | 14.9%
19 | CC1CCN(C(=O)CN(CCc2ccccc2)S(C)(=O)=O)CC1 | -0.19%
20 | O=C(O)CCN1C(=O)/C(=C\c2ccncc2)SC1=S | 38.8%
21 | O=C(O)CCCN1C(=O)/C(=C/c2ccncc2)SC1=S | 65%
22 | Cn1c(CNC(=O)CNS(=O)(=O)c2ccccc2)cc(=O)n(C)c1=O | -2.98%

Row | SMILES | inhibition
23 | CCCCn1c(N)c(N(CC)C(=O)CCc2ccccc2)c(=O)[nH]c1=O | 9.68%
24 | O=C(c1cccc2ccccc12)N1CCCCC1 | -8.51%
25 | O=C(c1cccc(F)c1F)N1CCCC1 | -8.96%
26 | CCOP(=O)(OCC)C(NC(=O)C(F)(F)F)c1ccccc1 (centres undefined) | 3.99%
27 | COc1ccc(S(=O)(=O)CCC(=O)NCCc2cccc(C)c2)cc1 | -8.54%
28 | CCOc1ccc(C(=O)CC(=O)C(=O)NCCc2ccc(OC)c(OC)c2)cc1 | 31.3%
29 | Cc1nc2cc(NS(=O)(=O)c3ccccc3F)ccc2s1 | 3.43%
30 | COc1ccccc1Oc1cc(-n2nc(C)cc2C)ncn1 | 30%
31 | CCOC(=O)c1cnc(Nc2nc3ccccc3o2)nc1CSC(=S)N(CC)CC | 28.1%
32 | CCOC(=O)c1cnc(Nc2nc3ccccc3o2)nc1CSc1ncccn1 | 1.64%
33 | CCn1ncc(C(=O)Nc2ccc(F)cc2)c1C | -7.3%
34 | O=C(CCn1c(=S)[nH]c2ccccc2c1=O)Nc1cccc(Cl)c1 | -2.2%
35 | N=c1n(Cc2ccccc2)c2ccccc2n1CC(O)COc1ccccc1 (centres undefined) | 70.8%
36 | COc1ccccc1OCC(O)Cn1c(=N)n(Cc2ccccc2)c2ccccc21 (centres undefined) | 45%
37 | CC(=O)Nc1ccc(OCC(O)Cn2nc(C)c(C(C)=O)c2C)cc1 (centres undefined) | -9.63%
38 | COc1ccc(C(=O)C2CCCN(C(=O)c3c4c(nn3C)CCCC4)C2)cc1F (centres undefined) | -19.7%
39 | COC(=O)c1ccc(NC(=O)C2C3C=CC(O3)C2C(=O)O)cc1 (centres undefined) | 5.13%
40 | CCOC(=O)c1ccc(NC(=O)C2C3C=CC(O3)C2C(=O)O)cc1 (centres undefined) | 20.5%
41 | COC(=O)Cc1ccc(NC(=O)c2ccc(Br)o2)cc1 | 72.6%
42 | Cc1ccc(C(=O)Nc2ccc3c(c2)CCC3)o1 | 79.8%
43 | CCN(CC)c1ccc(NC(=O)c2ccc(Br)o2)cc1 | 52.8%
44 | O=C(Nc1ccc2c(c1)Cc1ccccc1-2)c1ccc(Br)o1 | 53.9%

Row | SMILES | inhibition
45 | CC(NC(=O)CCSCCC(=O)NC(C)c1ccccc1)c1ccccc1 (centres undefined) | 21.4%
46 | Cc1cc(C(=O)N2CCN(c3ccc(F)cc3)CC2)on1 | 53.3%
47 | COc1ccc(C2=NS(=O)(=O)N(C)C(C(=O)Nc3ccc(OC)c(OC)c3)=C2)cc1 | 17.6%
48 | NC(=O)CC(NC(=O)c1ccc(Br)cc1)c1ccc(NC2CCCCCC2)c([N+](=O)[O-])c1 (centres undefined) | 7.44%
49 | CC1(C)CC(=O)c2cc(C(=O)O)c(=O)n(-c3ccccc3)c2C1 | 15.2%
50 | CC1(C)CC(=O)c2cc(C(=O)Nn3cnnc3)c(=O)n(-c3ccccc3)c2C1 | 9%
51 | COc1ccccc1CCC(=O)OCC(=O)NCc1ccc(OC)c(OC)c1 | -1.1%
52 | COc1ccccc1C1NC(=O)CCC1[N+](=O)[O-] (centres undefined) | 3.51%
53 | NS(=O)(=O)c1ccc(Nc2ccc([N+](=O)[O-])c3nonc23)cc1 | 66.5%
54 | O=[N+]([O-])c1c(Nc2ccccc2O)ccc2nonc12 | 61.7%
55 | O=C(O)c1ccc(Nc2ccc([N+](=O)[O-])c3nonc23)cc1 | 25.2%
56 | CCOc1ccc(Nc2ccc3nonc3c2[N+](=O)[O-])cc1 | -4.04%
57 | O=C(O)c1ccccc1Nc1ccc([N+](=O)[O-])c2nonc12 | 8.28%
58 | O=C(O)c1cccc(Nc2ccc([N+](=O)[O-])c3nonc23)c1 | 16.5%
59 | COc1ccccc1N1C(=S)N=C(Nc2c(C)cccc2C)C12CCCC2 | 15.9%
60 | CC(C)(C)NC(=O)C1CCCN(S(=O)(=O)c2ccc(-n3cnnn3)cc2)C1 (centres undefined) | 17%
61 | COC(=O)CNC(=O)CSc1nnc2cc(C)c3ccccc3n12 | -0.34%
62 | CC(/C=C/C1[C@H](C)C[C@H](O[C@@H]2O[C@H](CO)[C@@H](O)[C@H](O)[C@H]2O)CC1(C)C)O[C@H]1O[C@H](CO)[C@@H](O)[C@H](O)[C@H]1O (some centres undefined) | -10.5%
63 | Cc1ccc2c(-c3ccc([N+](=O)[O-])cc3)cc(=O)[nH]c2c1 | -4.88%
64 | Cc1cccn2c(=O)c(C=Nc3ccccc3)c(NCc3ccco3)nc12 | 56.2%
65 | Cc1ccc2nc(NCc3ccco3)c(C=NCc3ccco3)c(=O)n2c1 | 0.74%
66 | O=C(CN1CCN(S(=O)(=O)c2ccccc2)CC1)NC(=O)NCc1ccco1 | 1.38%

Row | SMILES | inhibition
67 | O=C(O)c1ccccc1NCc1ccncc1 | 4.81%
68 | C[C@]12CCC(=O)C=C1CCC1C2CC[C@@]2(C)C1CC[C@]2(C)O (some centres undefined) | 11.1%
69 | CCOC(=O)c1cc(-c2ccc(/C=N\n3cnnc3)o2)ccc1Cl | 10%
70 | O=Cc1ccc(-c2ccc(C(=O)O)cc2)o1 | -8.13%
71 | CCCCOC(=O)c1ccc(-c2ccc(/C=N/NC(=S)NCC)o2)cc1 | 73.2%
72 | CCCCOC(=O)c1cc(-c2ccc(/C=N/n3cnnc3)o2)ccc1Cl | 75.6%
73 | CC(=O)C1=C(O)C(=O)N(CCC(=O)O)C1c1cccc(F)c1 (centres undefined) | -0.65%
74 | CCCC(=O)NNc1c2ccccc2nc2ccccc12 | 74.5%
75 | O=C(NNc1c2ccccc2nc2ccccc12)c1ccc(O)cc1 | 42%
76 | CCOc1ccc(S(=O)(=O)Nc2ccc(C(=O)NCCCN3CCOCC3)cc2)cc1 | -11.7%
77 | CCC(C)C(NC(=O)C1CCC(C)CC1)C(=O)NCc1ccco1 (centres undefined) | -7.14%
78 | C/C(=N/NC(=O)CNC(=O)c1ccccn1)c1ccc([N+](=O)[O-])cc1 | -2.72%
79 | C/C(=N\NC(=O)C(c1ccccc1)c1ccccc1)c1ccccn1 | 78.2%
80 | O=S(=O)(c1ccc2nc(-c3ccccc3)[nH]c2c1)N1CCN(c2ccc(Cl)cc2)CC1 | -14.5%
81 | COc1ccc(/C(C)=N/Nc2ccccc2Cl)c(O)c1 | 9.47%
82 | C/C(=N\Nc1ncc(Cl)cc1Cl)c1ccc(OC(F)F)cc1 | 66.3%
83 | COc1ccc([N+](=O)[O-])cc1NC(=O)c1cn(-c2ccc(Cl)cc2)c(=O)c2ccccc12 | -16.7%
84 | N#CC1=C(N)Oc2nc[nH]c(=O)c2C1c1cccs1 (centres undefined) | -24.7%
85 | Cc1cc(C)n2nc(N)c(N=Nc3ccc(Cl)cc3)c2n1 | 74.1%
86 | Cc1cc(C)n2nc(N)c(N=Nc3cccc(Cl)c3)c2n1 | 79.2%
87 | Cc1ccc(CC2S/C(=N/c3ccccn3)NC2=O)cc1 (centres undefined) | 21.2%
88 | O=C1N/C(=N/c2ccccn2)SC1Cc1ccccc1 (centres undefined) | 61.6%

Row | SMILES | inhibition
89 | Cn1ccnc1SCC(=O)Nc1cccc(O)c1 | 1.05%
90 | CC/C(=N/Nc1ccccc1Cl)c1cnnc(-c2ccccc2)n1 | 5.04%
91 | COCCNC(=O)Cn1cc(C(=O)c2ccccc2F)c2ccccc21 | 6.99%
92 | CCC(NC(=O)c1cc(COc2cncc(Cl)c2)on1)c1ccncc1 (centres undefined) | 21.9%
93 | CCC(NC(=O)c1cc(COc2cncc(Cl)c2)on1)c1ccc(C)cc1 (centres undefined) | 61.6%
94 | COCCCN1C(=O)C(=O)/C(=C(/O)c2ccc(OC(C)C)cc2)C1c1ccc(O)c(OC)c1 (centres undefined) | -2.98%
95 | CCc1cc2cccc(C)c2nc1SCC(=O)NNC(=O)c1ccco1 | -10.6%
96 | C=CCn1c(O)c(C(C)=Nc2ccc(C(=O)O)cc2)c(=O)[nH]c1=O | 6.37%
97 | C=CCn1c(O)c(C(C)=Nc2ccc(NC(C)=O)cc2)c(=O)[nH]c1=O | -9.1%
98 | O=C(Nc1ccc(Cl)c(Cl)c1)C1=Cc2ccccc2OC1 | 58%
99 | O=S(=O)(Nc1ccc(Cl)c(Cl)c1)N1CCOCC1 | -2.78%
100 | COc1ccc(S(=O)(=O)N2CCCCCC2)cc1NC(=O)CN1C(=O)CNC1=O | 13.3%
101 | CCNC(=O)C(=O)NCC(c1cccs1)S(=O)(=O)c1ccc(C)cc1 (centres undefined) | 2.12%
102 | CN(C)c1cc[n+](CC(=O)Nc2ccc(Cl)cc2)cc1 | 9.15%
103 | CCc1nc2ccc(Br)cc2c(=O)n1-c1ccccc1C(F)(F)F | 26.9%
104 | COc1ccccc1-c1nc2cc(Cl)ccc2c(=O)n1O | 9.28%
105 | O=c1c2cc(Br)ccc2nc(-c2ccccc2)n1O | 78.6%
106 | O=C(O)c1ccccc1-c1nc2cc(Cl)ccc2c(=O)n1O | -1.37%
107 | O=C(OCn1nnc2ccccc2c1=O)c1ccc(S(=O)(=O)N2CCOCC2)cc1 | 33.4%
108 | Cc1nn(-c2ccccc2)c(C)c1NC(=O)COC(=O)c1ccccc1OC(F)F | 9.15%
109 | COc1ccc(NC(=O)C(c2ccccc2)c2ccccc2)c(OC)c1 | -2.93%

— PubChem BioAssay AID488890 (Southern Research Specialized Biocontainment Screening …, 2010)
